This is a sample that favours compounds with a hit; in the whole collection about 4.1% have one here.
hgDAF12 agonist – agonists of H. glycines DAF-12 nuclear receptor; 370,000 tested, 1.8% active; activation, % at 6.8 µM; HEK293 GAL4-hgDAF12 UAS-luciferase reporter, agonist luminescence; normalized to butyrate control;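 active = activation above a cutoff set at the mean of all screened compounds plus 3 SD, cut at about 10% in these data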;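 also: 0% = DMSO wells and 100% = sodium butyrate wells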
DAX1 inh-1 – blocks DAX1 repression of SF-1 activated StAR promoter | HEK293T StAR-luciferase reporter, SF-1/DAX-1 repression relief | inhibition, % at 6.8 µM | 370,000 tested, 1.1% active | AID 652010;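 active = inhibition above the mean over all tested compounds plus 3 SD, cut at about 3.6% in these data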;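 also: 0% = DAX-1 cells with DMSO and 100% = cells lacking DAX-1 with DMSO; higher inhibition means more luminescence from relief of DAX-1 repression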
ssDAF12 agonist – activates DAF-12 receptor from parasite S. stercoralis | HEK293 ssDAF-12/GRIP1 lit1-tk-luc reporter, luminescence; % of 3 µM dafachronic acid response | AID 652126 | activation, % at 6.8 µM | 370,000 tested, 1% active;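 active = activation above the mean over all tested compounds plus 3 SD, cut at about 0.9% in these data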;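 also: 0% = DMSO-only wells and 100% = 3 µM delta7-dafachronic acid wells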
DAX1 inh-2 – inhibits human nuclear receptor DAX1 | P51843 | HEK293 Gal4-DAX1 luciferase reporter, luminescence | inhibition, % at 6.75 µM | 340,000 tested, 0.99% active | AID 504766;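 active = inhibition above the mean over all tested compounds plus 3 SD, cut at about 4.2% in these data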;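 also: 0% = DAX1-transfected cells with DMSO and 100% = empty-vector control cells with DMSO; inhibition shows as a rise in luminescence from relieved DAX1 repression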
Target sequence (P51843 207-470 limits assumed): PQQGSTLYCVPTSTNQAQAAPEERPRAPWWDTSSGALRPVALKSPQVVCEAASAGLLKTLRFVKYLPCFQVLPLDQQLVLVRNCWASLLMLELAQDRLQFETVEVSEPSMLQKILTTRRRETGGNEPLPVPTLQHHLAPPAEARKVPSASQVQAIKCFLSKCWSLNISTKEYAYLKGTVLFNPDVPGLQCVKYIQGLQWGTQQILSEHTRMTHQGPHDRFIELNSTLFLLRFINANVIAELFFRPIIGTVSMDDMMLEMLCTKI
hcDAF12 agonist – activates DAF-12 receptor from parasite H. contortus; HEK293 hcDAF-12 lit1-tk-luc reporter, luminescence; 0% DMSO, 100% Δ7-dafachronic acid; activation, % at 6.8 µM; 370,000 tested, 1.4% active; AID 652067;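 active = activation above the mean of all tested compounds plus 3 SD, cut at about 5.5% in these data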;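 also: 100% = response to 3 µM Δ7-dafachronic acid high control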
The depositor's hits bear a star.

COc1ccccc1OCC(=O)Nc1ccc(S(=O)(=O)Nc2cc(C)on2)cc1 was read as hgDAF12 agonist -1, DAX1 inh-1 0, ssDAF12 agonist 1.2*, DAX1 inh-2 1 and hcDAF12 agonist 5.
`O=C(O)c1ccccc1N/N=C\c1ccnc2ccccc12` gave hgDAF12 agonist 12*, DAX1 inh-1 4, ssDAF12 agonist 1, DAX1 inh-2 0 and hcDAF12 agonist 6.4*.
O=C(O)c1cc(N/N=C/c2ccncc2)ccc1Cl was read as hgDAF12 agonist 1, DAX1 inh-1 1, ssDAF12 agonist -1, DAX1 inh-2 -3 and hcDAF12 agonist 0.
`COc1ccc(/C=N/NC(=O)c2ccoc2C)cc1COc1ccc(Cl)cc1` gave hgDAF12 agonist 8, DAX1 inh-1 -1, ssDAF12 agonist 1.3*, DAX1 inh-2 1 and hcDAF12 agonist 3.
For CCCCCC(=O)NC1CCCCN(C)C1=O (stereo not drawn) the results were hgDAF12 agonist -3, DAX1 inh-1 1, ssDAF12 agonist 0 and hcDAF12 agonist 0.
Screening CN(C)c1ccc(C(=O)c2ccccc2)cc1 returned hgDAF12 agonist 9, DAX1 inh-1 0, ssDAF12 agonist 2.0*, DAX1 inh-2 1 and hcDAF12 agonist 2.
CCOc1ccc(-n2c(SCC(=O)Nc3ccc(S(=O)(=O)Nc4nccs4)cc3)nnc2-c2ccncc2)cc1 was read as hgDAF12 agonist -2, DAX1 inh-1 0, ssDAF12 agonist -1 and hcDAF12 agonist 1.
`C=CCN(CC#Cc1ccc(C(F)(F)F)cc1)Cc1ccc(OC)cc1OC` gave hgDAF12 agonist -1, DAX1 inh-1 -1, ssDAF12 agonist -1 and hcDAF12 agonist -3.
`COc1ccc(C(=O)CC(=O)c2ccccc2)cc1` gave hgDAF12 agonist 11*, DAX1 inh-1 1, ssDAF12 agonist 0 and hcDAF12 agonist 4.
`CSc1ccc(CN2CCC(C)(Oc3cccc(F)c3)C2)cc1` (stereo not drawn) gave hgDAF12 agonist 0, DAX1 inh-1 -1, ssDAF12 agonist 0 and hcDAF12 agonist -1.
Screening COc1ccc(-c2nc3c4ccccc4ccn3c2Cc2ccsc2)cc1OC returned hgDAF12 agonist 10, DAX1 inh-1 0, ssDAF12 agonist 1 and hcDAF12 agonist 6.4*.
For Cc1cccc(C)c1NC(=S)/C(=C(\[O-])c1cccs1)[n+]1ccccc1 the results were hgDAF12 agonist 2, DAX1 inh-1 -1, ssDAF12 agonist 0, DAX1 inh-2 0 and hcDAF12 agonist 5.8*.
For CC(c1ccccc1)N1CC[C@H]2C=CC[C@@H](C(=O)Nc3cccc(Cl)c3)[C@H]2C1=O (stereo partly drawn) the results were hgDAF12 agonist 2, ssDAF12 agonist -2 and hcDAF12 agonist -1.
`CCN(Cc1ccccc1)C(=O)C1CCCN(c2ncccn2)C1` (stereo not drawn) gave hgDAF12 agonist 0, DAX1 inh-1 -1, ssDAF12 agonist -2 and hcDAF12 agonist -4.
Screening O=C(CCCc1ccccc1)NC1CC1 returned hgDAF12 agonist 1, DAX1 inh-1 0, ssDAF12 agonist -1, DAX1 inh-2 0 and hcDAF12 agonist 5.7*.
CC(C)N1CCc2c(sc(NC(=S)NC(=O)c3ccccc3)c2C#N)C1 was read as hgDAF12 agonist 4, DAX1 inh-1 1, ssDAF12 agonist -2, DAX1 inh-2 2 and hcDAF12 agonist 8.3*.
For C/C(=N\NC(=O)c1ccc(C)cc1C)c1ccc2c(c1)OCO2 the results were hgDAF12 agonist 7, DAX1 inh-1 1, ssDAF12 agonist 1.3*, DAX1 inh-2 2 and hcDAF12 agonist 2.
O=C(N/N=C/c1c[nH]c2ccccc12)c1cc(Br)ccc1O was read as hgDAF12 agonist 10, DAX1 inh-1 0, ssDAF12 agonist 1.3*, DAX1 inh-2 -1 and hcDAF12 agonist 5.
Screening COc1cc(COCC(O)CN2C(C)CCCC2C)cc(OC)c1OC (stereo not drawn) returned hgDAF12 agonist 1, DAX1 inh-1 0, ssDAF12 agonist -2, DAX1 inh-2 4.6* and hcDAF12 agonist 2.
`O=C(Nc1nc2ccc(F)cc2s1)Oc1ccccc1` gave hgDAF12 agonist 2, DAX1 inh-1 0, ssDAF12 agonist 0, DAX1 inh-2 0 and hcDAF12 agonist 6.5*.
Screening CC(C)(C)c1ccc(-c2noc(CNC(=O)c3ccco3)n2)cc1 returned hgDAF12 agonist 3, DAX1 inh-1 0, ssDAF12 agonist 0, DAX1 inh-2 -1 and hcDAF12 agonist -1.
CCN(CC)c1ccc(/C=N/N2C(=O)c3ccccc3C2=O)cc1 was read as hgDAF12 agonist 0, DAX1 inh-1 -1, ssDAF12 agonist -1, DAX1 inh-2 -1 and hcDAF12 agonist -1.
For CCOc1ncccc1C(=O)OCC(=O)c1ccccc1 the results were hgDAF12 agonist -2, DAX1 inh-1 -1, ssDAF12 agonist -2, DAX1 inh-2 -1 and hcDAF12 agonist -2.
CCC1CCCCN1CCCNC(=O)c1ccc(N2CCCC2=O)cc1 (stereo not drawn) was read as hgDAF12 agonist 0, DAX1 inh-1 -1, ssDAF12 agonist -1, DAX1 inh-2 1 and hcDAF12 agonist 1.
`O=C(NCCCCNC(=O)c1ccccc1Cl)c1ccccc1Cl` gave hgDAF12 agonist -2, DAX1 inh-1 0, ssDAF12 agonist -2, DAX1 inh-2 1 and hcDAF12 agonist 0.
For CSCCC(NC(N)=O)C(=O)Nc1ccc2ccccc2c1 (stereo not drawn) the results were hgDAF12 agonist 0, DAX1 inh-1 0, ssDAF12 agonist -2, DAX1 inh-2 1 and hcDAF12 agonist -1.
Screening O=C(O)c1cccc(N/N=C/c2cccnc2)c1 returned hgDAF12 agonist 6, DAX1 inh-1 2, ssDAF12 agonist 2.3*, DAX1 inh-2 -3 and hcDAF12 agonist 2.
Screening COCCCn1c(=O)c2sccc2n(Cc2ccc(C)cc2)c1=O returned hgDAF12 agonist -2, DAX1 inh-1 0, ssDAF12 agonist 1.0*, DAX1 inh-2 0 and hcDAF12 agonist -1.
`CC(C)CN1C(=O)C[C@@]2(C(=O)N(C)c3ccc(NC(=O)c4cc(F)ccc4F)cc32)C1c1ccccc1` (stereo partly drawn) gave hgDAF12 agonist -3, DAX1 inh-1 0, ssDAF12 agonist -2 and hcDAF12 agonist 0.
Screening O=C(Nc1nc2cc3c(cc2s1)OCCO3)C1=COCCO1 returned hgDAF12 agonist -17, DAX1 inh-1 -3, ssDAF12 agonist -3, DAX1 inh-2 -8 and hcDAF12 agonist -6.
